77 molecules from PubChem BioAssay AID618 (Sanford-Burnham Center for Chemical Genomics, 2007) can be followed below.

The structures appear in SMILES notation. In all, about 87,000 compounds went through this assay and about 540 (0.62%) were called active. No rule for the calls is given here. Many of the other results were omitted from the sample, so actives are more common in it than they were. Results with a measured potency or affinity are listed apart.

A short description of this assay: MT1-MMP gene expression reporter suppression – cell-based, luciferase reporter, luminescence (AID 618).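 Also: actives suppress MT1-MMP promoter-driven transcription so potencies describe inhibitors.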 The note with it: MT1-MMP promoter luciferase reporter cells. (In general: A reporter such as luciferase makes a cellular process visible.)
Take `O=C(/C=C/Nc1ccc(F)cc1)c1ccco1`: the molecule was called inactive.

As to `COc1cccc(C=Nc2cc(C)on2)c1O`, the result was inactive.

As for `O=C(CCCOc1ccc(Cl)cc1)N1CCCCCC1`, the result was inactive.

For the molecule `Cc1cc(C(=O)Nc2nc3c(s2)CCCC3)no1`, the outcome was inactive.

For `CCOc1ccccc1C1CC(=O)NC2=C1C(=O)CCC2` (configuration not stated), the call was inactive.

In the case of `Cc1cc(C)nc(Sc2ccc3nnc(C(F)(F)C(F)(F)C(F)(F)F)n3n2)n1`, the outcome was inactive.

Take `c1ccc(-c2noc(-c3ccco3)n2)nc1`: the call was inactive.

As for `O=S(=O)(Nc1ccccn1)c1ccc(C2CCCCC2)cc1`, the molecule was called inactive.

As to `Cc1ccc(NC(=O)CSc2nnc(Cn3cnc4ccccc43)o2)c(C)c1`, the call was inactive.

As to `COC(=O)c1nn(-c2c(C)n(C)n(-c3ccccc3)c2=O)cc1O`, the result was inactive.

As for `Nc1ccc(-c2nc3ccc(-c4nc5ccccc5o4)cc3[nH]2)cc1`, the outcome was inactive.

`CCn1c(=O)c2c3c(sc2n(C)c1=O)CCC3`: the call was inactive.

Regarding `COC(=O)C1=C(C)N(CCCC(=O)O)C(=O)NC1c1ccccc1Cl` (configuration not stated), the molecule was called inactive.

Turning to `c1ccc(-c2ccc(-c3cn4c(n3)CCC4)cc2)cc1`, the outcome was inactive.

Consider `C=CCOc1cccc(C2C(C(=O)c3ccco3)=C(O)C(=O)N2CCN2CCOCC2)c1` (configuration not stated), for which the molecule was classed as inactive.

Turning to `N#CC1=C(N)Oc2cc(N)ccc2C1c1ccc(F)cc1` (configuration not stated), the call was inactive.

Regarding `CCC1CCCCN1S(=O)(=O)c1ccc(NC(=O)CSc2ncccc2C(=O)O)cc1` (configuration not stated), the outcome was inactive.

As to `CCOc1ccc2nc(-c3ccccc3)[nH]c2c1`, the molecule was classed as inactive.

On to `C=CCNC(=O)c1ccc2nccnc2c1`, for which the molecule was classed as inactive.

For `CCCCS(=O)(=O)Nc1ccc(C(=O)NCC2CCCO2)cc1` (configuration not stated), the result was inactive.

Take `CN(C)c1ncc(C2=C(Cl)C(=O)C(N3CCCC3)=C(Cl)C2=O)s1`: the call was inactive.

Regarding `CCOc1cc(N2CCOCC2)c(OCC)cc1NS(=O)(=O)c1ccc(Cl)s1`, the outcome was active.

With `Cc1ccc(C(=O)n2cnnc2N)cc1`, the result was inactive.

Regarding `Cc1cc(C(=O)CSc2nc3ccc(Cl)cc3[nH]2)c(C)n1CC1CCCO1` (configuration not stated), the call was inactive.

As for `O=C(C1CCCCC1)N(Cc1ccccc1)c1ccccn1`, the molecule was classed as inactive.

Turning to `CC1CCCc2sc3nc(N4CCN(CCO)CC4)n4ncnc4c3c21` (configuration not stated), the molecule was called inactive.

On to `O=C(c1cc(-c2ccc(Cl)cc2Cl)on1)N1CCN(C(=O)c2ccco2)CC1`, for which the result was inactive.

Consider `CN(C)c1nc(SCc2ccccc2)nc(N2CCOCC2)n1`, for which the molecule was classed as inactive.

In the case of `COc1cc(C(=O)N2CCN(c3cc(Cl)ccc3Cl)CC2)cc(OC)c1OC`, the molecule was called active.

Consider `CCOC(=O)c1[nH]c(C)c(C(=O)Nc2ccc(Cl)cc2)c1C`, for which the call was inactive.

For `COc1cc(-c2nc(-c3cccc(C)c3)no2)cc(OC)c1OC`, the outcome was inactive.

Consider `CCOC(=O)c1[nH]c(C)c(C(=O)N2CCc3ccccc32)c1C`, for which the outcome was active.

With `COc1ccc(Nc2nc(C)c3ccccc3n2)cc1`, the outcome was inactive.

Turning to `CC1CC(C)(C)NC(=O)O1` (configuration not stated), the molecule was classed as inactive.

For the molecule `Cc1cc(C(=O)COC(=O)c2n[nH]c3ccccc23)c(C)n1CC1CCCO1` (configuration not stated), the outcome was inactive.

Take `Nc1ccc2oc(-c3cccs3)nc2c1`: the molecule was called inactive.

On to `O=C(Nc1nnc(-c2ccc(Cl)s2)o1)C1CCCCC1`, for which the molecule was classed as inactive.

`CC(=O)CSc1nc2ccccc2s1`: the call was inactive.

Consider `Cc1ccc(-c2nc3ccccn3c2NC(=O)c2ccco2)cc1`, for which the outcome was inactive.

Consider `O=C(CNC(=O)c1ccco1)NCC(=O)OCc1cccc(Cl)c1`, for which the molecule was classed as inactive.

Turning to `COC(=O)CNC(=O)[C@@]1(C)C=C[C@@H](Cc2ccccc2)N1C(=O)OC`, the outcome was active.

For the molecule `Cc1nnc(SCC(=O)c2cc(C)n(C3CC3)c2C)s1`, the call was inactive.

Regarding `C=CCn1c(=O)c2ccccc2n2c(SCc3csc(-c4ccccc4)n3)nnc12`, the outcome was inactive.

As for `CCC(C)(C)n1nnnc1CN1CCC(c2nc3ccc(C)cc3[nH]2)CC1`, the molecule was called inactive.

For `O=C(O)CCCn1c(=O)[nH]c2ccccc2c1=O`, the result was inactive.

With `NC(=O)C1(N2CCCCC2)CCN(c2nc(-c3ccccc3)cs2)CC1`, the call was inactive.

As for `CCN(CC)S(=O)(=O)c1ccc2nc(NC(=O)c3cccs3)sc2c1`, the result was inactive.

For `Cc1[nH]nc2c1C(c1ccc(Cl)cc1)C(C#N)=C(N)O2` (configuration not stated), the outcome was inactive.

With `Cc1ccc(NC(=O)c2ccc(N3C(=O)C4CC=C(Cl)CC4C3=O)cc2)cc1` (configuration not stated), the call was inactive.

For the molecule `COc1ccc(Cl)cc1NS(=O)(=O)c1ccc(S(=O)(=O)N2CCCC2)cc1`, the outcome was inactive.

For the molecule `O=C(c1ccc(CS(=O)(=O)c2ccccc2)o1)N1CCOCC1`, the call was inactive.

For `CN1CC=C2C(C#N)=C(N)C(C#N)(C#N)[C@H](c3ccoc3)[C@H]2C1`, the molecule was called inactive.

For the molecule `Cc1ccccc1C(=O)N1CCC(C(=O)Nc2ccc3c(c2)OCCO3)CC1`, the outcome was inactive.

Take `Cc1nn2cc(-c3ccc(-c4ccccc4)cc3)nc2s1`: the result was active.

Regarding `COc1ccc2sc(NC(C)=O)nc2c1`, the result was inactive.

For the molecule `Cn1c(=O)c2c(nc(N3CCN(Cc4ccccc4)CC3)n2CCSc2ncccn2)n(C)c1=O`, the molecule was classed as inactive.

With `O=C(CN1CCN(c2ccccc2)CC1)Nc1ccccc1C(F)(F)F`, the molecule was called inactive.

With `Nc1ccc(Oc2ccc([N+](=O)[O-])cc2[N+](=O)[O-])cc1`, the molecule was classed as inactive.

With `CCOC(=O)c1sc2nc(-c3ccco3)c3c(c2c1N)CC(C)(C)OC3`, the molecule was classed as inactive.

For the molecule `CCOC(=O)CSc1nnc(N)s1`, the call was inactive.

Turning to `Nc1ccc(-c2nc3ccccc3[nH]2)cc1`, the molecule was classed as inactive.

On to `Cn1c(-c2ccc(N)cc2)nc2ccccc21`, for which the outcome was inactive.

Regarding `CCOc1ccccc1NC(=O)CN(c1ccc(C)cc1)S(=O)(=O)c1c(C)noc1C`, the result was inactive.

Turning to `CC1(C)CC(=O)c2cnn(-c3nc4ccccc4[nH]3)c2C1`, the result was inactive.

`CC1=CC(C)(C)N(C(=O)c2ccccc2)c2ccc(C)cc21`: the molecule was called inactive.

With `Cn1c(=O)c2c(nc(NCc3ccccc3)n2Cc2ccc(F)cc2)n(C)c1=O`, the result was inactive.

`COc1ccc(NS(=O)(=O)c2ccc(N)c(C(=O)O)c2)cc1`: the outcome was inactive.

On to `CC(CNS(=O)(=O)c1cc(Cl)ccc1Cl)CN(C)C` (configuration not stated), for which the call was inactive.

As to `CCOc1ccccc1C1CC(=O)Nc2cc3c(cc21)OCCO3` (configuration not stated), the molecule was called inactive.

Consider `O=C(Nc1ccc2c(c1)OCO2)c1cncc(Br)c1`, for which the outcome was inactive.

For `CCN1CCN(/C=N/c2nc(C)cs2)CC1`, the call was inactive.

As for `Cc1[nH]c2ccc(C(=O)O)cc2c1C`, the outcome was inactive.

`Cc1ccc(C2/C(=C(\O)c3ccc4c(c3)OCCO4)C(=O)C(=O)N2CCCN(C)C)o1` (configuration not stated): the call was inactive.

Turning to `CO/N=C/C(=N\Nc1ccc(OC)cc1)C(=O)c1ccc(OC)cc1`, the molecule was called inactive.

As for `CCCC(=O)Nc1ccc(NC(=O)c2ccccn2)cn1`, the molecule was called inactive.

As to `COc1cc(C2c3c(oc4cc(C)c(C)cc4c3=O)C(=O)N2c2cc(C)ccn2)ccc1O` (configuration not stated), the call was inactive.

With `CCOC(=O)c1[nH]c(C)c(C(=O)Nc2ccc(C)c(Cl)c2)c1C`, the molecule was called inactive.
